# From article PMC7826789 (International Journal of Molecular Sciences, 2021)
# Tests used:
# Conditions in all cases: Compound Concentration (nM):1000
# [1] = system: GRK1
# [2] = system: T1, GRK2
# T1 construct: gene ADRBK1
# [3] = system: T2, GRK3
# T2 construct: gene ADRBK2
# [4] = system: GRK4
# [5] = system: GRK7
# [6] = system: GSK3A
# [7] = system: GSK3B
# [8] = system: T3, HASPIN
# T3 construct: gene GSG2
# [9] = system: HCK
# [10] = system: HIPK1
# 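Also: KINOMEscan scanMAX binding as percent activity remaining versus control; lower means stronger binding.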
Compound,Percent Control [1],Percent Control [2],Percent Control [3],Percent Control [4],Percent Control [5],Percent Control [6],Percent Control [7],Percent Control [8],Percent Control [9],Percent Control [10]
COc1cccc(-n2ncc3c(N/N=C/c4ccncc4)ncnc32)c1 [GW784752X],99%,84%,100%,88%,87%,16%,2.5%,75%,100%,28%
COc1ccc2c(-c3ccnc(Nc4cccc(OC(F)(F)F)c4)n3)cnn2n1 [GW810372X],97%,100%,98%,100%,100%,34%,97%,72%,100%,0.7%
C/C(Nc1ccc(S(N)(=O)=O)cc1)=C1/C(=O)Nc2ccccc21 [GW335962X],85%,98%,100%,100%,97%,90%,97%,33%,79%,79%
COc1ccccc1-c1cc(/C=C2\C(=O)Nc3ncc(Br)cc32)cc(Br)c1O [GW442130X],100%,100%,100%,100%,63%,100%,100%,100%,100%,66%
CCS(=O)(=O)c1ccc(OC)c(Nc2ncc(-c3cccc(F)c3)o2)c1 [GW621970X],100%,100%,100%,100%,100%,94%,91%,79%,32%,82%
NS(=O)(=O)c1ccc(N/N=C2\C(=O)Nc3ccc(C(=O)NCc4ccncc4)cc32)cc1 [GW300657X],69%,86%,76%,100%,83%,27%,35%,54%,100%,19%
Cl.O=S1CCN(Cc2ccc(-c3ccc4ncnc(Nc5ccc(OCc6ccccc6)c(F)c5)c4c3)o2)CC1 [GW576924A],98%,100%,100%,100%,100%,100%,100%,96%,100%,100%
CCS(=O)(=O)c1ccc(OC)c(Nc2ncc(-c3cccc(OC)c3)o2)c1 [GW580509X],100%,100%,100%,100%,100%,91%,85%,83%,49%,42%
COc1cc(/C=N/Nc2ncnc3[nH]ncc23)ccc1O [GW578748X],83%,100%,78%,100%,100%,34%,78%,0.2%,64%,24%
NS(=O)(=O)c1ccc(Nc2ncc(-c3ccccc3)o2)cc1 [GW572399X],100%,100%,100%,100%,100%,99%,83%,100%,100%,100%
COc1cc(N2CCN(C(C)C)CC2)ccc1Nc1nc(Nc2ccc(F)cc2C(=O)NC[C@@H](O)CO)c2cc[nH]c2n1 [GSK1392956A],91%,100%,67%,94%,93%,100%,98%,86%,100%,15%
COc1ccc2[nH]c3c4[nH]c5ccc(OC)cc5c4c4c(c3c2c1)C(=O)NC4=O [GW296115X],95%,88%,70%,100%,64%,100%,68%,76%,74%,56%
NS(=O)(=O)c1ccc(N/N=C2\C(=O)Nc3ccc(Cl)cc32)cc1 [GW280670X],100%,100%,100%,100%,100%,54%,91%,97%,100%,98%
CC1=C(C(=O)Nc2ccc3[nH]ncc3c2)C(c2ccc(Cl)c(Cl)c2)CC(=O)N1 (stereo not shown) [GSK299115A],89%,16%,20%,100%,99%,100%,100%,84%,81%,72%
Cl.O=C(O[C@H]1CN[C@H](C#Cc2cc3ncnc(Nc4ccc5c(cnn5Cc5ccccc5)c4)c3s2)C1)N1CCOCC1 [GSK200398A],86%,100%,80%,100%,84%,93%,90%,93%,100%,91%
Nc1ncnc2occ(-c3ccc(NC(=O)Nc4cc(C(F)(F)F)ccc4F)cc3)c12 [GW770249X],100%,100%,98%,100%,100%,23%,100%,100%,74%,51%
